{"source": "the supplement of paper PMC8728848", "binders": {"B1": {"name": "Tachylectin-2 (Tachypleus tridentatus), TAL2_TACTR (protein)", "chain": "VGGESMLRGVYQDKFYQGTYPQNKNDNWLARATLIGKGGWSNFKFLFLSPGGELYGVLNDKIYKGTPPTHDNDNWMGRAKKIGNGGWNQFQFLFFDPNGYLYAVSKDKLYKASPPQSDTDNWIARATEIGSGGWSGFKFLFFHPNGYLYAVHGQQFYKALPPVSNQDNWLARATKIGQGGWDTFKFLFFSSVGTLFGVQGGKFYEDYPPSYAHDNWLARAKLIGNGGWDDFRFLFF"}}, "assay_in_all_cases": "glycan array binding signal (z-score within array); higher = stronger binding", "details_in_all_cases": "glycan notation: IUPAC condensed, linker removed", "key": {"[1]": {"target": "Fuc(a1-2)Gal(b1-4)GlcNAc", "procedure,_shortened": "(§1)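 The binding signal is a Z-score computed within each array. Data were drawn from 3228 arrays in the Consortium for Functional Glycomics database, restricted to those with a known protein sequence. Scores were averaged over arrays of the same protein sequence at different concentrations or buffers, and over linkers, and negative values can be taken as non-binding.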"}, "[2]": {"target": "Fuc(a1-2)[Gal(a1-4)]Gal(b1-4)GlcNAc", "procedure,_shortened": "as §1"}, "[3]": {"target": "Fuc(a1-2)[GalNAc(a1-3)]Gal(b1-4)GlcNAc(b1-2)Man(a1-3)[Fuc(a1-2)[GalNAc(a1-3)]Gal(b1-4)GlcNAc(b1-2)Man(a1-6)]Man(b1-4)GlcNAc(b1-4)GlcNAc", "procedure,_shortened": "as §1"}, "[4]": {"target": "Fuc(a1-2)[GalNAc(a1-3)]Gal(b1-4)GlcNAc(b1-3)Gal(b1-4)GlcNAc", "procedure,_shortened": "as §1"}, "[5]": {"target": "Fuc(a1-2)[GalNAc(a1-3)]Gal(b1-4)GlcNAc(b1-3)Gal(b1-4)GlcNAc(b1-3)Gal(b1-4)GlcNAc", "procedure,_shortened": "as §1"}, "[6]": {"target": "Fuc(a1-2)[GalNAc(a1-4)]Gal(b1-4)GlcNAc", "procedure,_shortened": "as §1"}, "[7]": {"target": "Gal(a1-4)Gal(b1-4)GlcNAc(b1-3)Gal(b1-4)Glc", "procedure,_shortened": "as §1"}, "[8]": {"target": "Gal(a1-4)GlcNAc", "procedure,_shortened": "as §1"}, "[9]": {"target": "Gal(b1-3)GlcNAc(b1-3)Gal(b1-4)Glc", "procedure,_shortened": "as §1"}, "[10]": {"target": "Gal(b1-3)GlcNAc(b1-3)Gal(b1-4)GlcNAc", "procedure,_shortened": "as §1"}, "[11]": {"target": "Gal(b1-4)GlcNAc(b1-2)Man(a1-3)[GlcNAc(b1-2)Man(a1-6)]Man(b1-4)GlcNAc(b1-4)GlcNAc", "procedure,_shortened": "as §1"}, "[12]": {"target": "Gal(b1-4)GlcNAc(b1-2)[Gal(b1-4)GlcNAc(b1-4)]Man(a1-3)[Gal(b1-4)GlcNAc(b1-2)[Gal(b1-4)GlcNAc(b1-6)]Man(a1-6)]Man(b1-4)GlcNAc(b1-4)GlcNAc", "procedure,_shortened": "as §1"}, "[13]": {"target": "Gal(b1-4)GlcNAc(b1-3)Gal(b1-4)GlcNAc", "procedure,_shortened": "as §1"}, "[14]": {"target": "Gal(b1-4)GlcNAc(b1-3)[Gal(b1-4)GlcNAc(b1-6)]Gal(b1-4)GlcNAc", "procedure,_shortened": "as §1"}, "[15]": {"target": "Gal3S(b1-4)[Fuc(a1-3)]Glc", "procedure,_shortened": "as §1"}, "[16]": {"target": "Gal6S(b1-4)Glc", "procedure,_shortened": "as §1"}, "[17]": {"target": "GalNAc(a1-3)GalNAc", "procedure,_shortened": "as §1"}, "[18]": {"target": "GlcNAc(a1-4)Gal(b1-4)GlcNAc(b1-3)Gal(b1-4)GlcNAc(b1-3)Gal(b1-4)GlcNAc", "procedure,_shortened": "as §1"}, "[19]": {"target": "GlcNAc(a1-6)Gal(b1-4)GlcNAc", "procedure,_shortened": "as §1"}, "[20]": {"target": "GlcNAc(b1-3)Man", "procedure,_shortened": "as §1"}, "[21]": {"target": "GlcNAc(b1-3)[GlcNAc(b1-4)][GlcNAc(b1-6)]GlcNAc", "procedure,_shortened": "as §1"}, "[22]": {"target": "GlcNAc(b1-4)Gal(b1-4)GlcNAc", "procedure,_shortened": "as §1"}, "[23]": {"target": "GlcNAc(b1-4)GlcNAc(b1-4)GlcNAc(b1-4)GlcNAc(b1-4)GlcNAc", "procedure,_shortened": "as §1"}, "[24]": {"target": "GlcNAc(b1-6)GalNAc", "procedure,_shortened": "as §1"}, "[25]": {"target": "Kdn(a2-3)Gal(b1-3)GalNAc", "procedure,_shortened": "as §1"}, "[26]": {"target": "Man(a1-2)Man(a1-2)Man(a1-6)[Man(a1-3)]Man", "procedure,_shortened": "as §1"}, "[27]": {"target": "Man(a1-2)Man(a1-3)[Man(a1-6)]Man(a1-6)[Man(a1-2)Man(a1-3)]Man(b1-4)GlcNAc(b1-4)GlcNAc", "procedure,_shortened": "as §1"}, "[28]": {"target": "Man(a1-3)[Man(a1-6)]Man(a1-6)[Man(a1-3)]Man", "procedure,_shortened": "as §1"}, "[29]": {"target": "Neu5Ac(a2-3)Gal(b1-4)GlcNAc", "procedure,_shortened": "as §1"}, "[30]": {"target": "Neu5Ac(a2-3)Gal(b1-4)GlcNAc(b1-3)Gal(b1-3)GlcNAc", "procedure,_shortened": "as §1"}}, "note": "Shown is part of a subset that was picked to be rich in the strongest signals."}
{"binder": "B1", "values": [{"measurement": "glycan array binding signal (z-score)", "setting": "[1]", "value": -0.309}, {"measurement": "glycan array binding signal (z-score)", "setting": "[2]", "value": -0.436}, {"measurement": "glycan array binding signal (z-score)", "setting": "[3]", "value": 4.37}, {"measurement": "glycan array binding signal (z-score)", "setting": "[4]", "value": 4.29}, {"measurement": "glycan array binding signal (z-score)", "setting": "[5]", "value": 4.11}, {"measurement": "glycan array binding signal (z-score)", "setting": "[6]", "value": 3.88}, {"measurement": "glycan array binding signal (z-score)", "setting": "[7]", "value": -0.296}, {"measurement": "glycan array binding signal (z-score)", "setting": "[8]", "value": 0.001}, {"measurement": "glycan array binding signal (z-score)", "setting": "[9]", "value": -0.315}, {"measurement": "glycan array binding signal (z-score)", "setting": "[10]", "value": -0.357}, {"measurement": "glycan array binding signal (z-score)", "setting": "[11]", "value": -0.295}, {"measurement": "glycan array binding signal (z-score)", "setting": "[12]", "value": -0.294}, {"measurement": "glycan array binding signal (z-score)", "setting": "[13]", "value": -0.367}, {"measurement": "glycan array binding signal (z-score)", "setting": "[14]", "value": -0.43}, {"measurement": "glycan array binding signal (z-score)", "setting": "[15]", "value": -0.39}, {"measurement": "glycan array binding signal (z-score)", "setting": "[16]", "value": -0.268}, {"measurement": "glycan array binding signal (z-score)", "setting": "[17]", "value": 4.41}, {"measurement": "glycan array binding signal (z-score)", "setting": "[18]", "value": 3.96}, {"measurement": "glycan array binding signal (z-score)", "setting": "[19]", "value": 4.99}, {"measurement": "glycan array binding signal (z-score)", "setting": "[20]", "value": -0.096}, {"measurement": "glycan array binding signal (z-score)", "setting": "[21]", "value": -0.413}, {"measurement": "glycan array binding signal (z-score)", "setting": "[22]", "value": 1.17}, {"measurement": "glycan array binding signal (z-score)", "setting": "[23]", "value": 0.004}, {"measurement": "glycan array binding signal (z-score)", "setting": "[24]", "value": 1.42}, {"measurement": "glycan array binding signal (z-score)", "setting": "[25]", "value": -0.296}, {"measurement": "glycan array binding signal (z-score)", "setting": "[26]", "value": -0.33}, {"measurement": "glycan array binding signal (z-score)", "setting": "[27]", "value": -0.173}, {"measurement": "glycan array binding signal (z-score)", "setting": "[28]", "value": -0.344}, {"measurement": "glycan array binding signal (z-score)", "setting": "[29]", "value": -0.374}, {"measurement": "glycan array binding signal (z-score)", "setting": "[30]", "value": -0.256}]}
